From the supplement of paper PMC10849652 come the findings set out here.

What all share (assay): log2 fold change, soluble protein after heating vs DMSO (PISA); higher = thermal stabilisation; K562 cells, 10 uM, 30 min; active = over 0.2 and 3.5 SD of the protein, either way, in both replicates (recomputed)
Compound in experiment [1]: Cc1ccc(NC(=O)c2ccc(CN3CC[C@H](N(C)C)C3)c(C(F)(F)F)c2)cc1Nc1nccc(-c2cncnc2)n1 [bafetinib]
The method, boiled down:
(§1)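 Quantification of soluble protein used TMTpro 16plex LC-MS/MS, with channel sums equalised. Samples were the supernatant after 21,000xg for 90 min of pooled aliquots from K562 cells (2×10^6 cells/mL) treated with 10 μM compound for 30 min, heated for 3 min over 48°C-58°C, and extracted in PBS with 0.5% NP-40 at 4°C. Values, from duplicates, describe thermal stability against control samples on a log2 fold-change scale.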

Compound in experiment [2]: Cc1cccc(CC(=O)N2CCc3c2ccc(-c2cn(C)c4ncnc(N)c24)c3F)n1
The gist of the method: as §1

Compound in experiment [3]: Cc1cn(-c2cc(NC(=O)c3ccc(C)c(Nc4nccc(-c5cccnc5)n4)c3)cc(C(F)(F)F)c2)cn1 [nilotinib]
The gist of the method:
as §1

Compound in experiment [4]: Cc1nc(Nc2n[nH]c3c2CN(C(=O)N[C@H](CN(C)C)c2ccccc2)C3(C)C)c2sccc2n1
The method, boiled down:
as §1

Compound in experiment [5]: Cc1nc(Nc2ncc(C(=O)Nc3c(C)cccc3Cl)s2)cc(N2CCN(CCO)CC2)n1 [dasatinib]
The gist of the method: as §1

Compound in experiment [6]: Cc1ncc(-c2ccnc(Nc3ccc(S(C)(=O)=O)cc3)n2)n1C(C)C
The method, boiled down:
as §1

Compound in experiment [7]: Cn1cc(-c2ccc3c(c2)CCN3C(=O)Cc2cccc(C(F)(F)F)c2)c2c(N)ncnc21
The method, boiled down:
as §1

Compound in experiment [8]: Cn1cc(-c2ccc3nnc(C(F)(F)c4ccc5ncccc5c4)n3n2)cn1
The method, boiled down: as §1

Compound in experiment [9]: Cn1cncc1[C@@](N)(c1ccc(Cl)cc1)c1ccc2c(c1)c(-c1cccc(Cl)c1)cc(=O)n2C [tipifarnib]
The method, boiled down:
as §1

Compound in experiment [10]: FC(F)(F)c1ccc(/C=C/c2nc(COc3ccc(CCCCn4ccnn4)cc3)co2)cc1 [mubritinib]
The method, boiled down:
as §1

About 7,900 targets were measured; listed, in parts, are those with a hit and a random draw of the rest. About 0.6% of all pairs of compound and target were hits. Unmarked numbers belong to inactive results.

Sequence of UniProt Q96PV7 (Q96PV7 whole entry, looked up): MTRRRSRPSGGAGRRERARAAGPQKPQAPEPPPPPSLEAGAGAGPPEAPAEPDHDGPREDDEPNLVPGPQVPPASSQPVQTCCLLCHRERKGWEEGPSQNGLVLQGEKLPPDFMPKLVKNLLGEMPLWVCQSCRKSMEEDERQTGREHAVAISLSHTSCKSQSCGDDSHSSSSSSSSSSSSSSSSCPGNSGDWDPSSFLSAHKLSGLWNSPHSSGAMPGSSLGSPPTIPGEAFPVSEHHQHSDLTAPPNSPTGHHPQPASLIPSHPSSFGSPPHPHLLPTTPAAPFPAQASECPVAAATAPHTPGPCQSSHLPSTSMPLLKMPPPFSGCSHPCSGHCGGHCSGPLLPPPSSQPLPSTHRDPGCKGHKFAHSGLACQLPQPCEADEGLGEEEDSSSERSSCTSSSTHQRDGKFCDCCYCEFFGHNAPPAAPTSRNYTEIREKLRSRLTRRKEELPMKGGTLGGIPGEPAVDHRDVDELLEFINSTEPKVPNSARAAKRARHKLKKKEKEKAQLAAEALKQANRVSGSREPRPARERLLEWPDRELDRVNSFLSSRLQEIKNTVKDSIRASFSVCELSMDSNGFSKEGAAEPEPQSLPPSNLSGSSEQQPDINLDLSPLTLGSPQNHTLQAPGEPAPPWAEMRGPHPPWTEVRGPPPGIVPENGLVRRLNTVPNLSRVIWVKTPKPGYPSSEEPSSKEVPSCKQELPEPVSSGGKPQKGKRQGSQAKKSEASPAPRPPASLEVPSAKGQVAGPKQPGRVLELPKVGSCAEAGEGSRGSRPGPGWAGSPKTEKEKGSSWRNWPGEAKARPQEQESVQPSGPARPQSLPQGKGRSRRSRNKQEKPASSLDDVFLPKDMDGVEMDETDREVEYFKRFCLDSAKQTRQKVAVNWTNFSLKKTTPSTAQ
Sequence of UniProt O00418 (O00418 whole entry, looked up): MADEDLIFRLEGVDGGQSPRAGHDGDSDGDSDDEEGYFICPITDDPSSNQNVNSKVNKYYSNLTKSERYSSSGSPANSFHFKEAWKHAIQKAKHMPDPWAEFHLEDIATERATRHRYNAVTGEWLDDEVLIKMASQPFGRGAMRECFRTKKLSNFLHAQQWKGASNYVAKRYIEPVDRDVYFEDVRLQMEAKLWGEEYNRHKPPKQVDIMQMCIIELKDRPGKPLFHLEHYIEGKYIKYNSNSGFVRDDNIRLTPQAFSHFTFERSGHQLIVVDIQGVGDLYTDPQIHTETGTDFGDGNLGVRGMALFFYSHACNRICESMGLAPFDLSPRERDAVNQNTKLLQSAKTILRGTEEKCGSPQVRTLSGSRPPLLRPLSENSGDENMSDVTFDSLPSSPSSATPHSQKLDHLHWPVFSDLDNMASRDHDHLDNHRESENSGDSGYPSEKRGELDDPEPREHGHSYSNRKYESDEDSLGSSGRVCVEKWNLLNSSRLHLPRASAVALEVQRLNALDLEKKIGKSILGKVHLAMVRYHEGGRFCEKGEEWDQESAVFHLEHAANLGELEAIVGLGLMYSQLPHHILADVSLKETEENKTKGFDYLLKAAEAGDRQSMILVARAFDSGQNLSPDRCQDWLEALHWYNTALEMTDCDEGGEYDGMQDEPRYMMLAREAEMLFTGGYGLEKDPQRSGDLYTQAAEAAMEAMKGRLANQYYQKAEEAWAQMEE
Sequence of UniProt Q01780 (Q01780 whole entry, looked up): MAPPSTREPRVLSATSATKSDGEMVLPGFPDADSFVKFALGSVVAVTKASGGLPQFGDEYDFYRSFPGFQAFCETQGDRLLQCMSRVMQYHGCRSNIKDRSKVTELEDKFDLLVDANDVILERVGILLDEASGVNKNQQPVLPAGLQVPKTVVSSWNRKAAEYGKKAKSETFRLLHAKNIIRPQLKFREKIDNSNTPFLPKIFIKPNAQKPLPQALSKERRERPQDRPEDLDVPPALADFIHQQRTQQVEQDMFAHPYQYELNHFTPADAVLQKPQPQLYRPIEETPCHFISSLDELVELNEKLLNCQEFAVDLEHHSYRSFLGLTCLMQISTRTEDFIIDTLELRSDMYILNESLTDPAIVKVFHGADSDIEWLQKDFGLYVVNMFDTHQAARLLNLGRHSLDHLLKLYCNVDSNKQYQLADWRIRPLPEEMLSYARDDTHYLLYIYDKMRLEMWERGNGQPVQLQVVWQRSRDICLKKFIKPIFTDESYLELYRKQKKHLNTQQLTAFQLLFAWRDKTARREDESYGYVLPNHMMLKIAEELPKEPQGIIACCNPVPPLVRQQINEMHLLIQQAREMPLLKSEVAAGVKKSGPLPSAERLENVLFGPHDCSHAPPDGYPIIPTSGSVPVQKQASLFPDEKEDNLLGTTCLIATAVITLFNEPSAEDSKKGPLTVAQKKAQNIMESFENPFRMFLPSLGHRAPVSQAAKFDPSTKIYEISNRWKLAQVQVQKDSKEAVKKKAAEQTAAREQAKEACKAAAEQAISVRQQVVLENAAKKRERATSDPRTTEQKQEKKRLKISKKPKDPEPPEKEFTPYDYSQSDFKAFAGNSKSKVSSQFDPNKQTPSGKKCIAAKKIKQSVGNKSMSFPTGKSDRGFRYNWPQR
Sequence of UniProt Q99615 (Q99615 whole entry, looked up): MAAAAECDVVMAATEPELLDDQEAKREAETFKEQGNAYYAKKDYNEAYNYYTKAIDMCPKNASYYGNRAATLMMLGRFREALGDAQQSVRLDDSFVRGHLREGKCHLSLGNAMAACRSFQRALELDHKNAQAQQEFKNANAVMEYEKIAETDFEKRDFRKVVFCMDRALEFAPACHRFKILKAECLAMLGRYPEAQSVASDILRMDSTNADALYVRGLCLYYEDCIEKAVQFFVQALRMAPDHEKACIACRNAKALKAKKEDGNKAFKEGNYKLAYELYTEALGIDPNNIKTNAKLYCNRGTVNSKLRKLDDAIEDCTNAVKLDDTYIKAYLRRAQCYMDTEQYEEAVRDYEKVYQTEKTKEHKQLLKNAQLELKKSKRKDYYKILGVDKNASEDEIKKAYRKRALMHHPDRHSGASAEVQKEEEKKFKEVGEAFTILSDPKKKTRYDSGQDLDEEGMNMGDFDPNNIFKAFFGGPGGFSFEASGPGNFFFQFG
Sequence of UniProt Q9H777 (Q9H777 whole entry, looked up): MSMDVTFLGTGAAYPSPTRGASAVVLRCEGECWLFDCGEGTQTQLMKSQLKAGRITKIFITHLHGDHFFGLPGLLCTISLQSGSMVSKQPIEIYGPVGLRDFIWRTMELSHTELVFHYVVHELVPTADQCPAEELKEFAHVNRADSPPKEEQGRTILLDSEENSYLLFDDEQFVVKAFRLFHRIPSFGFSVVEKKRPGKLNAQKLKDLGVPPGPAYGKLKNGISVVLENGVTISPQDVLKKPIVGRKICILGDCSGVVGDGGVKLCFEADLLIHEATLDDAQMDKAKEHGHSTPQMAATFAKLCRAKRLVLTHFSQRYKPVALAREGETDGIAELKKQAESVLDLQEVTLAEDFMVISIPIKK
Sequence of UniProt P54760 (P54760 whole entry, looked up): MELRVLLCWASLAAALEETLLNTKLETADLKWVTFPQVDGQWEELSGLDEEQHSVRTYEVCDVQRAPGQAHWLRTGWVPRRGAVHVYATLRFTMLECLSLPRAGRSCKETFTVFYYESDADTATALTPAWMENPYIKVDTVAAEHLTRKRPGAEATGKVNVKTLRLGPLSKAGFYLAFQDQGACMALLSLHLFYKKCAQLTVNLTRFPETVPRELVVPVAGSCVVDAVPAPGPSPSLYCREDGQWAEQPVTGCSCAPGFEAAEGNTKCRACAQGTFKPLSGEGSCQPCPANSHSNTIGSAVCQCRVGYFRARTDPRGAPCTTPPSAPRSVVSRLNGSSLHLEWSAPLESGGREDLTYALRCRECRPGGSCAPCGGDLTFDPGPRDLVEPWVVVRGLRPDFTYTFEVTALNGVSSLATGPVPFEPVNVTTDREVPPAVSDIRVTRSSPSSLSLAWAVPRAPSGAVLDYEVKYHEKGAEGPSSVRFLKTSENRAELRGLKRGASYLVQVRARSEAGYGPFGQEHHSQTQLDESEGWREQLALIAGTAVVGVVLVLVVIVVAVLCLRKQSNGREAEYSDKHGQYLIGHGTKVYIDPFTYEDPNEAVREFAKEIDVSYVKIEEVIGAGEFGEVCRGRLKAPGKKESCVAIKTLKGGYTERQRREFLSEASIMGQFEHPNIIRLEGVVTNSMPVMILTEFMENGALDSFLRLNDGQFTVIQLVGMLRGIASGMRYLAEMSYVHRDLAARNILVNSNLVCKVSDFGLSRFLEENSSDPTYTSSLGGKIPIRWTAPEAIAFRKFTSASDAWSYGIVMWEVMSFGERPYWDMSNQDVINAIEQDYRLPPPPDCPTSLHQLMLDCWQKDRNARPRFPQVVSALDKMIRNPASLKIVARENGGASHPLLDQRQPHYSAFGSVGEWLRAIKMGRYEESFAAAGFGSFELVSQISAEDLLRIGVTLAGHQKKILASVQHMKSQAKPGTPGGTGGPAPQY
Sequence of UniProt Q9NRY5 (Q9NRY5 whole entry, looked up): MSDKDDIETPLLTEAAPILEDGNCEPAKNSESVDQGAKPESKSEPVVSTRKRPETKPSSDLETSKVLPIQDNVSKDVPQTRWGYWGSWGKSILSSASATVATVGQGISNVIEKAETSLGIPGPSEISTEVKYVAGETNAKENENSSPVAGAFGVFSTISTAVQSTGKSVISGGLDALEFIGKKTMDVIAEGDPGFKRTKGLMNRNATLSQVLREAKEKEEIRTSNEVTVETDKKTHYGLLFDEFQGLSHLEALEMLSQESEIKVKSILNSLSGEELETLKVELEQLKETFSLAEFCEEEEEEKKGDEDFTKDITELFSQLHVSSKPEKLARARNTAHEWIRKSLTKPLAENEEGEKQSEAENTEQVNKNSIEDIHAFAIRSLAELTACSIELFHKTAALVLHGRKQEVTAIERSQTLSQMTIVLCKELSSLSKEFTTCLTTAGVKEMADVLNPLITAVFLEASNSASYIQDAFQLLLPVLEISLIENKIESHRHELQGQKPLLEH

Regarding ERLIN2 (UniProt O94905), the log2 fold change in experiment [1] was 0.039; in experiment [2], 0.032; in experiment [3] it was -0.107; in [4], 0.012; in experiment [5] it was -0.023; in experiment [6], 0.023. Besides, the log2 fold change was -0.104 in [7], 0 in experiment [8], 0.024 in experiment [9] and -0.049 in experiment [10].

On to DENND10 (UniProt Q8TCE6), for which the log2 fold change in [1] was 0.033; in experiment [3], -0.266; in [4], -0.032; in experiment [5], -0.129; in [6] it was -0.353; in [7], -0.131. In addition, the log2 fold change is -0.064 in [8], 0.034 in experiment [9] and 0.077 in experiment [10].

For the target DNAJC7 (UniProt Q99615), the log2 fold change is -0.047 in experiment [1]; 0.031 in experiment [2]; -0.107 in experiment [3]; -0.048 in [4]; -0.136 in [5]; 0.024 in [6]. In addition, the log2 fold change is 0.068 in experiment [7], 0.058 in experiment [8], -0.012 in experiment [9] and 0.037 in experiment [10].

In the case of DSN1 (UniProt Q9H410), the log2 fold change in experiment [1] is 0.063; in [3] it was 0.082; in experiment [4] it was -0.217; in experiment [5], -0.242; in experiment [6], 0.104; in experiment [7], 0.041. For the same target, the log2 fold change in experiment [8] is 0.059; in experiment [9], 0.027; in [10] it was -0.03.

For the target FAM114A2 (UniProt Q9NRY5), the log2 fold change in [1] was -0.094; in [2], 0.025; in experiment [3], -0.035; in experiment [4], -0.032; in [5], -0.083; in [6], 0.004. In addition, the log2 fold change in experiment [7] was 0.001; in [8], 0.019; in experiment [9] it was -0.002; in experiment [10] it was 0.055.

Turning to DTNBP1 (UniProt Q96EV8), the log2 fold change in experiment [1] is 0.014; in experiment [2] it was 0.004; in [3], -0.047; in experiment [4], -0.027; in [5], 0.072; in experiment [6], 0.016. Also, the log2 fold change in [7] is 0.053; in experiment [8], 0.036; in [9], -0.083; in experiment [10], -0.081.

EXOSC10 (UniProt Q01780): the log2 fold change in experiment [1] was -0.63 (active); in [2] it was 0; in experiment [5], 0.017; in experiment [7] it was 0.152; in experiment [8] it was 0.251; in experiment [9] it was 0.195. Also, the log2 fold change in experiment [10] is 0.046.

For DEGS1 (UniProt O15121), the log2 fold change was -0.032 in [1]; -0.029 in [2]; 0.04 in [3]; -0.021 in [4]; -0.1 in experiment [5]; -0.031 in [6]. Also, the log2 fold change was -0.07 in experiment [7], -0.026 in experiment [9] and 0.087 in experiment [10].

Turning to DHRS7B (UniProt Q6IAN0), the log2 fold change in experiment [1] was 0.001; in experiment [2], 0.213; in [3] it was 0.114; in [4] it was 0.01; in experiment [5], -0.066; in experiment [6] it was 0.056. The log2 fold change in experiment [7] is 0.047; in experiment [8], -0.113; in [9], 0.008; in experiment [10], -0.023.

As to EEF2K (UniProt O00418), the log2 fold change in [2] was 0.007; in [7], -0.108; in experiment [8], 0; in experiment [9], -0.092; in experiment [10], -0.371.

As for ELOVL7 (UniProt A1L3X0), the values for the log2 fold change in experiment [5] and in [7] were -0.088 and -0.057, respectively.

ELF1 (UniProt P32519): the log2 fold change in experiment [3] was 0.096; in experiment [4] it was -0.028; in experiment [5] it was -0.134; in experiment [6], 0.122; in [7], 0.003; in [8], 0.049. Also, the log2 fold change in experiment [9] is -0.024.

As to ENTR1 (UniProt Q96C92), the values for the log2 fold change in [5] and in [9] were 0.003 and 0.259, respectively.

Regarding CTSS (UniProt P25774), the log2 fold change in experiment [2] was -0.063; in experiment [5], 0.052; in [7], -0.07; in experiment [8], -0.028.

Take DLK1 (UniProt P80370): the log2 fold change in [5] is -0.012; in [7], -0.279.

As for ELAC1 (UniProt Q9H777), the log2 fold change in [2] was 0.124; in [3], 0.145; in experiment [4], -0.111; in [5], -0.073; in [6], -0.103; in experiment [7] it was -0.032. For the same target, the log2 fold change in [9] is 0.036.

DHRS13 (UniProt Q6UX07): the log2 fold change in experiment [2] was -0.208; in [3], 0.197; in [4], -0.153; in [5] it was 0.005; in experiment [6], -0.106; in [7] it was 0.021. Besides, the values for the log2 fold change in [8] and in [10] were -0.168 and 0.049, respectively.

With FAM135A (UniProt Q9P2D6), the log2 fold change in experiment [3] is 0.054; in experiment [4], -0.138; in experiment [6], -0.054.

For EPHB4 (UniProt P54760), the values for the log2 fold change in experiment [8], in experiment [9] and in experiment [10] were -0.051, -0.257 and 0.176, respectively.

In the case of CTNNBL1 (UniProt Q8WYA6), the log2 fold change in experiment [1] was -0.12; in experiment [9] it was 0.022.

In the case of FAM193B (UniProt Q96PV7), the log2 fold change is 0.19 in experiment [1], -0.01 in experiment [5], 0.171 in experiment [7] and -0.027 in experiment [9].
